Reference: PMC5540273 (PLoS ONE, 2017)

system: RET
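Note: kd values determined as follow-up on hits from a single-replicate KINOMEscan panel screen.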

Compound	Kd [nM]
O=c1cc(N2CCOCC2)nc2n(Cc3cccc(Cl)c3)ccn12 [GSK2296823]	> 10000
Cl.O=S(=O)(c1cccc(F)c1)c1ccc(Nc2ncnc3cc(Br)sc23)cc1Cl [GSK306886]	> 10000
COc1cc2c(Nc3cccc(NC(=O)c4ccccc4)c3)ncnc2cc1OCCCN1CCOCC1 [GSK223810]	110
Nc1n[nH]c2nnc(-c3ccccc3)cc12 [SB-517389]	> 10000

system: RIPK2

Compound	Kd [nM]
O=C(Nc1ccccc1)Nc1ccc(Oc2ccc3nccn3n2)cc1	> 10000
Oc1ccc2ncnc(Nc3ccc(OCc4ccccc4)cc3)c2c1 [GI262866]	8.1
COc1cc2ncnc(Nc3ccc(OCc4ccccc4Br)c(Cl)c3)c2cc1OC.Cl [GI261590]	410
CCc1nc(-c2cccc(N(C)S(=O)(=O)c3ccccc3)c2)c(-c2ccnc(Nc3ccc(N4CCN(C(C)=O)CC4)nc3)n2)s1 [GSK1645895]	130
